The source of these data is PubChem BioAssay (NCATS).

SMILES strings stand for the structures. Several values for one entry are separate records, joined by “and”; a condition that tells them apart may be missing. Equal entries are not always repeated. Records with an inconclusive call do not appear. More than one record can exist for a structure, and the calls need not agree. Activity calls are given as the source filed them. Unless noted, calls come from the whole dose curve; as a rule, active = well fitted curve in the direction sought with a large enough effect; inconclusive = small, poorly fitted or top-dose-only effect, or another doubt; inactive = no such curve, though single readings can be large; an effect the other way counts as inactive or inconclusive.

Experiment [1] in a line: qHTS for Inhibitors of Plasmodium falciparum (DD2) proliferation (AID 504314).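 For activity, negative = inhibition: parasite DNA measured by SYBR Green fluorescence after red cell lysis; plate controls were DMSO vehicle for no effect and artemisinin wells for full effect.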 Note: potency is the fitted concentration of half-maximal effect. The method, boiled down: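 Infected RBCs, 0.3% parasitemia, 2.5% Hct; compound 72 h, 37C/5% CO2; lyse + SYBR Green I, RT overnight, dark; read ex485/em535; normalize to DMSO and artemisinin 0.29 uM.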
On the technique in general: qHTS replaces the single test concentration by a dilution series.

A short description of experiment [2]: qHTS for Inhibitors of Plasmodium falciparum (GB4) proliferation (AID 504315). Note: nearly all actives have a fitted effect of over 50% in size. Note: potency is the fitted concentration of half-maximal effect. The essentials: (§1)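 Erythrocytes infected with P. falciparum line (0.3% parasitemia, 2.5% hematocrit final) incubated with compounds 72 h at 37 °C, 5% CO2; SYBR Green lysis buffer added, fluorescence read next day. Normalized to 0.29 uM artemisinin and DMSO.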
Experiment [3] is described as follows: qHTS for Inhibitors of Plasmodium falciparum (7G8) proliferation (AID 504316). Note: nearly all actives have a fitted effect of over 65% in size. Note: potency is the fitted concentration of half-maximal effect. The method, boiled down:
as §1

A short description of experiment [4]: qHTS for Inhibitors of Plasmodium falciparum (HB3) proliferation (AID 504318). Note: nearly all actives have a fitted effect of over 60% in size. Note: potency is the fitted concentration of half-maximal effect. The method, boiled down:
as §1

Experiment [5] is described as follows: qHTS for Inhibitors of Plasmodium falciparum (CP250) proliferation (AID 504320). Note: potency is the fitted concentration of half-maximal effect. The essentials: as §1
For experiment [6], the target named is Atrial natriuretic peptide receptor 1 (Homo sapiens) (UniProt P16066). Briefly: Natriuretic polypeptide receptor (hNpr1) antagonism - Pilot CMLD screen (AID 1347052; calls by dose curve;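 note: HEK293 cells with hNpr1 stimulated by hNppA peptide at 0.1 nM; cGMP level read as GloSensor luciferase luminescence after agonist stimulation; series mostly up to about 9.2 µM; % is set by controls: 0 for no effect and ±100 for the full control effect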).
Atrial natriuretic peptide receptor 1 (Homo sapiens), sequence (P16066 whole entry, looked up): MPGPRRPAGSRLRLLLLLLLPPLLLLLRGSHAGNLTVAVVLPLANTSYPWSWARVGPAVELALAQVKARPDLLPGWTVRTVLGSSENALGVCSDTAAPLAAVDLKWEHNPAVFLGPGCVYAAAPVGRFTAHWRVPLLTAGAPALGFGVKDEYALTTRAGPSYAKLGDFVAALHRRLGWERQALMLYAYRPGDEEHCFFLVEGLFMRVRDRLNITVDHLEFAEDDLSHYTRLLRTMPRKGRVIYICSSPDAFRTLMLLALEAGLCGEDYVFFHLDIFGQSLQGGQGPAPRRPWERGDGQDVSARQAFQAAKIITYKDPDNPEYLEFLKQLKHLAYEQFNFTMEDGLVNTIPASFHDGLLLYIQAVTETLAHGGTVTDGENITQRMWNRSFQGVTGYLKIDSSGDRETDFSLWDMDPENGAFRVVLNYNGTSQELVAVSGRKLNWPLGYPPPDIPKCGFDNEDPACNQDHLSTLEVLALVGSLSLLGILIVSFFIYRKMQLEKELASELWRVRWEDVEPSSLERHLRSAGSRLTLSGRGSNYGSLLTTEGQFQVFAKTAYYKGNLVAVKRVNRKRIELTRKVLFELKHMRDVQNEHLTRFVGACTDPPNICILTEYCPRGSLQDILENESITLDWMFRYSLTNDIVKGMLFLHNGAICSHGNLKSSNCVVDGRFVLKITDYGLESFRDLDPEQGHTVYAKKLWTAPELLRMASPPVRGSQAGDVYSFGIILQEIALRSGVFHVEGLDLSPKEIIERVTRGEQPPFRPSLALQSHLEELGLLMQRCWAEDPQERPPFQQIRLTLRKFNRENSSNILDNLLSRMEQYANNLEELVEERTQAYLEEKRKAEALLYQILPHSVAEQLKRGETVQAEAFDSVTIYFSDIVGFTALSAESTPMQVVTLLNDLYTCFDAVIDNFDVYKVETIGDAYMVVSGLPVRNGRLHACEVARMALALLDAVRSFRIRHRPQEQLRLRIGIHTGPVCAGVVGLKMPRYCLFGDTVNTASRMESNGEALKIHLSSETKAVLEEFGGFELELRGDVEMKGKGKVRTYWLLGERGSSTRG

With `CN1c2ccccc2[C@@]2(O)C(=O)[C@@]1(C)[C@@H]1c3ccccc3C[C@H]12`, the Potency entry in experiment [1], in experiment [2], in experiment [3], in experiment [4], in experiment [5] and in experiment [6] was “inactive” each time.

As for `COC(=O)N1C(C)=Cc2ccccc2C1CC(C)=CC(C)=O` (centres undefined), the Potency entry in experiment [1], in experiment [2], in experiment [3], in experiment [4], in experiment [5] and in experiment [6] was “inactive” in each case.

Consider `O=c1n(-c2ccccc2)c(=O)n2n1CC[C@@H]1C(=NOC[C@@H](O)COCc3ccco3)[C@H]3O[C@H]3[C@@H](O)[C@H]12`, for which the Potency entry in experiment [1], in experiment [2], in experiment [3], in experiment [4], in experiment [5] and in experiment [6] was “inactive” in each case.

Consider `OC[C@H]1O[C@H](C#Cc2ccc(F)cc2F)C=C[C@H]1O`, for which the Potency result in experiment [1], in experiment [2], in experiment [3], in experiment [4], in experiment [5] and in experiment [6] was “inactive” in each case.

`C=CCOC(=O)NC(c1ccc(F)c(F)c1)C(C(=O)COC)C(=O)OC` (centres undefined): the Potency result in experiment [1], in experiment [2], in experiment [3], in experiment [4], in experiment [5] and in experiment [6] was “inactive” throughout.

As to `C=CCC(O)(C#Cc1ccccc1)c1ccccc1` (centres undefined), the Potency entry in experiment [1], in experiment [2], in experiment [3], in experiment [4], in experiment [5] and in experiment [6] was “inactive” each time.

As to `CC(=O)OC[C@H]1O[C@H](CC=NO[C@@H](C)c2cn([C@H](CO)Cc3ccccc3)nn2)C=C[C@@H]1OC(C)=O`, the Potency result in experiment [1], in experiment [2], in experiment [3], in experiment [4], in experiment [5] and in experiment [6] was “inactive” throughout.

For `CCOC(=O)N1C2=NC(C(=O)OC)=C(C(=O)OC)[C@@H]3Nc4ccccc4[C@]23C[C@H]1C(=O)OC`, the activity, negative = inhibition in experiment [1] is -0.255% [at 1.12 µM] (inactive). The Potency in experiment [2] is 1.9 µM (active) and inactive. The Potency entry in experiment [3], in experiment [4], in experiment [5] and in experiment [6] was “inactive” each time.

With `C#CCCCON=C1C[C@@H](O)[C@H](O)[C@H]2[C@@H]3C(=O)N(C[C@@H]4CCCO4)C(=O)[C@@H]3CC[C@H]12`, the Potency result in experiment [1], in experiment [2], in experiment [3], in experiment [4], in experiment [5] and in experiment [6] was “inactive” each time.

In the case of `CCN1C(=O)N(C)C(c2ccccc2)C(C(C)=O)=C1C` (centres undefined), the Potency result in experiment [1], in experiment [2], in experiment [3], in experiment [4], in experiment [5] and in experiment [6] was “inactive” in each case.

On to `C[C@@H]1C=CCCO[C@]12C(=O)N(Cc1ccc(Br)cc1)c1cccc(Br)c12`, for which the Potency result in experiment [1], in experiment [2], in experiment [3], in experiment [4], in experiment [5] and in experiment [6] was “inactive” throughout.

`COc1cc2c(cc1OC)[C@@H]1O[C@](CCCCN3C(=O)c4ccccc4C3=O)(C2)OC2=C1C(=O)CC(C)(C)C2`: the Potency was 753 nM (active) in experiment [1]; 757 nM (active) in experiment [2]; 301 nM (active) in experiment [3]; 478 nM (active) in experiment [4]; 1510 nM (active) in experiment [5]. The Potency entry in experiment [6] was “inactive”.

For `COC(=O)C[C@H]1c2ccccc2C2=C(C[C@@H](C)[C@H]3C(=O)N(c4ccccc4)C(=O)[C@@H]23)N1C(=O)OC`, the activity, negative = inhibition in experiment [1] was 2.35% [at 1.12 µM] (inactive) and 0.352% [at 1.12 µM] (inactive). Also, the Potency entry in experiment [2], in experiment [3], in experiment [4], in experiment [5] and in experiment [6] was “inactive” each time.

For the compound `CC(C)CON=C1C[C@@H](O)[C@@H](O)[C@@H]2[C@H]3C(=O)N(c4ccc(F)cc4F)C(=O)[C@@H]3CC[C@H]12`, the Potency entry in experiment [1], in experiment [2], in experiment [3], in experiment [4], in experiment [5] and in experiment [6] was “inactive” in each case.

As to `CCOC(=O)C1=CN(CCc2cn(Cc3ccccc3)nn2)C(=O)NC1c1ccccc1` (centres undefined), the Potency entry in experiment [1], in experiment [2], in experiment [3], in experiment [4], in experiment [5] and in experiment [6] was “inactive” in each case.

With `O=P1(O)Oc2c(c(-c3ccccc3)cc3ccccc23)-c2c(-c3ccccc3)cc3ccccc3c2O1`, the Potency result in experiment [1], in experiment [2], in experiment [3], in experiment [4], in experiment [5] and in experiment [6] was “inactive” in each case.

As for `COc1cccc2c1[C@H](C=Cc1ccccc1)[C@@H]([C@H](O)COC(C)=O)OC2`, the Potency result in experiment [1], in experiment [2], in experiment [3], in experiment [4], in experiment [5] and in experiment [6] was “inactive” each time.

On to `COC(=O)N[C@@H](c1cccc(C)c1)[C@]1(C(=O)OC)CCCC1=O`, for which the Potency entry in experiment [1], in experiment [2], in experiment [3], in experiment [4], in experiment [5] and in experiment [6] was “inactive” each time.

As for `CCN1C(=O)NC(CCc2ccccc2)C(C(=O)OC)=C1C` (centres undefined), the Potency result in experiment [1], in experiment [2], in experiment [3], in experiment [4], in experiment [5] and in experiment [6] was “inactive” each time.

Regarding `CC(C)=CCCC(C)=CCON=C1C[C@@H](O)[C@@H](O)[C@@H]2[C@H]3C(=O)N(c4cccc(Oc5ccccc5)c4)C(=O)[C@@H]3CC[C@H]12`, the Potency entry in experiment [1], in experiment [2], in experiment [3], in experiment [4], in experiment [5] and in experiment [6] was “inactive” throughout.

`CCN1C(=NCCc2ccc(Br)cc2)NC(c2ccccc2)C(C(=O)OC)=C1C` (centres undefined): the Potency result in experiment [1], in experiment [2], in experiment [3], in experiment [4], in experiment [5] and in experiment [6] was “inactive” each time.

Regarding `COC(=O)N[C@@H](CCc1ccccc1)[C@]1(C(C)=O)CCCC1=O`, the Potency result in experiment [1], in experiment [2], in experiment [3], in experiment [4], in experiment [5] and in experiment [6] was “inactive” throughout.

With `COC[C@@H](O)[C@H]1OCc2cccc(OC)c2[C@H]1C=Cc1ccccc1`, the Potency result in experiment [1], in experiment [2], in experiment [3], in experiment [4], in experiment [5] and in experiment [6] was “inactive” in each case.

For `COC(=O)C1=C(C(=O)OC)[C@@H]2Nc3ccccc3[C@@]23C[C@@H](C(=O)OC)N(C(=O)NC(C)(C)C)C3=N1`, the Potency entry in experiment [1], in experiment [2], in experiment [3], in experiment [4], in experiment [5] and in experiment [6] was “inactive” each time.
